Growth data for nine compounds are collected here from PubChem BioAssay (NCI).

SMILES strings stand for the structures. The panel holds about 83,000 compounds, 20% with a hit somewhere; the sample as a whole holds those more often.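 Testing used 96-well plates and a 48-hour single-concentration exposure. Example: -40 means 40% of the starting cells died.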 Unmarked numbers belong to inactive results. Active and inactive are the calls of the source. Rule for the calls: active = growth percent below 10; inactive = the rest.

Among the test systems are SR leukemia; RPMI-8226 leukemia; OVCAR-8 ovarian; OVCAR-5 ovarian; OVCAR-4 ovarian; SK-OV-3 ovarian; IGROV1 ovarian; OVCAR-3 ovarian; HS 578T breast; NCI/ADR-RES ovarian; T-47D breast; BT-549 breast; MDA-MB-435 melanoma; SW-620 colon; MCF7 breast; HCT-116 colon; HCC-2998 colon; KM12 colon.
What all share (assay): NCI-60 one-dose screen, 48 h (100 = growth as untreated, 0 = no growth, -100 = all killed)
Holding throughout (conditions): 10 µM unless noted

Turning to `CCCS(=O)(=O)c1nc(NC2CC2)cc(-c2ccc3c(ccn3C3CC(C)(C)NC(C)(C)C3)c2)n1`, the growth in the assay on SR leukemia is -14.5% (active); in the assay with RPMI-8226 leukemia, -32.6% (active); with OVCAR-8 ovarian it was -52.8% (active); in the assay with OVCAR-5 ovarian, -15.2% (active); in the assay with OVCAR-4 ovarian, -70.6% (active); with SK-OV-3 ovarian, 92.6%. Besides, the growth in the assay on IGROV1 ovarian was -51% (active); in the assay with OVCAR-3 ovarian, -89.4% (active); in the assay with HS 578T breast, -11.4% (active); with NCI/ADR-RES ovarian, 41.5%; in the assay on T-47D breast, -74.3% (active); in the assay on BT-549 breast, -35.7% (active). The growth was 11.5% with MDA-MB-435 melanoma; -61.6% (active) in the assay with SW-620 colon; -80.5% (active) with MCF7 breast; -78.2% (active) with HCT-116 colon; 1.29% (active) in the assay on HCC-2998 colon; 6.05% (active) in the assay on KM12 colon.

For `CCOC(=O)C(Cc1ccccc1)n1c(O)c(C=Nc2ccc(C(=O)OCCN(CC)CC)cc2)sc1=O` (configuration not stated), the growth in the assay with SR leukemia was 23.7%; in the assay with RPMI-8226 leukemia, 68%; with OVCAR-8 ovarian it was 92.8%; in the assay on OVCAR-5 ovarian it was 100%; with OVCAR-4 ovarian, 89.4%; in the assay on SK-OV-3 ovarian it was 106%. The growth in the assay with IGROV1 ovarian was 97.5%; in the assay with OVCAR-3 ovarian, 93%; with HS 578T breast, 88.1%; in the assay on NCI/ADR-RES ovarian it was 107%; in the assay with T-47D breast, 81.6%; with BT-549 breast, 96.3%. In addition, the growth in the assay with MDA-MB-435 melanoma is 90.1%; in the assay on SW-620 colon, 97.6%; with MCF7 breast, 74.5%; in the assay on HCT-116 colon, 104%; in the assay on HCC-2998 colon, 108%; with KM12 colon it was 83.5%.

With `O=S(=O)(NCCCNc1cc(-c2cn(-c3ccccc3)nc2-c2cccc(O)c2)ccn1)c1cccc2ccccc12`, the growth with SR leukemia was 13.9%; with RPMI-8226 leukemia, 7.85% (active); in the assay with OVCAR-8 ovarian, 48.4%; in the assay on OVCAR-5 ovarian, 59.7%; with OVCAR-4 ovarian, 45.2%; in the assay with SK-OV-3 ovarian, 58.8%. Further, the growth is 51% in the assay on IGROV1 ovarian; 49.8% with OVCAR-3 ovarian; 15.6% with HS 578T breast; 39.9% in the assay on NCI/ADR-RES ovarian; 33.1% with T-47D breast; 37.1% with BT-549 breast. Besides, the growth in the assay on MDA-MB-435 melanoma is 32.8%; in the assay on SW-620 colon it was 22.5%; in the assay with MCF7 breast, 15.8%; in the assay on HCT-116 colon, 28.1%; in the assay on HCC-2998 colon, -71% (active); in the assay on KM12 colon it was 25.5%.

Take `O=C(NCCc1c[nH]c2ccccc12)C1Cc2ccccc2CN1C(=O)c1ccco1` (configuration not stated): the growth was 65.5% in the assay with SR leukemia; 87.3% in the assay on RPMI-8226 leukemia; 100% in the assay with OVCAR-8 ovarian; 125% with OVCAR-5 ovarian; 96.9% with OVCAR-4 ovarian; 125% in the assay on SK-OV-3 ovarian. The growth in the assay on IGROV1 ovarian was 3.58% (active); in the assay on OVCAR-3 ovarian, 104%; with HS 578T breast, 118%; with NCI/ADR-RES ovarian, 128%; with T-47D breast, 105%; in the assay with BT-549 breast, 102%. Further, the growth is 116% with MDA-MB-435 melanoma; 103% in the assay with SW-620 colon; 90.3% in the assay on MCF7 breast; 102% with HCT-116 colon; 164% in the assay on HCC-2998 colon; 105% in the assay with KM12 colon.

For the compound `Cc1ccc(Oc2nc3ccccc3cc2-c2nnc(Cn3c(COc4ccccc4)nc4ccccc43)o2)cc1`, the growth in the assay on SR leukemia is -7.62% (active); with RPMI-8226 leukemia it was -4.32% (active); with OVCAR-8 ovarian it was 25.5%; in the assay with OVCAR-5 ovarian it was 87.7%; in the assay with OVCAR-4 ovarian, 53.9%; in the assay with SK-OV-3 ovarian, 77.3%. Also, the growth in the assay with IGROV1 ovarian is 37.8%; in the assay with OVCAR-3 ovarian it was 35.7%; in the assay with HS 578T breast it was 72.4%; in the assay with NCI/ADR-RES ovarian, 34.6%; with T-47D breast, 48.9%; in the assay on BT-549 breast, 14.7%. Moreover, the growth was 50.8% in the assay on MDA-MB-435 melanoma; 18.1% with SW-620 colon; 11.6% with MCF7 breast; -2.01% (active) in the assay with HCT-116 colon; 64.5% with HCC-2998 colon; 16.7% in the assay with KM12 colon.

Consider `Cc1cc(C)c2c(=O)[nH]c(SCC(=O)Nc3cccc(S(=O)(=O)N(C)C)c3)nc2n1`, for which the growth is 70.8% with SR leukemia; 87.5% in the assay on RPMI-8226 leukemia; 106% in the assay on OVCAR-8 ovarian; 97.4% with OVCAR-5 ovarian; 105% in the assay with OVCAR-4 ovarian; 103% in the assay with SK-OV-3 ovarian. Further, the growth in the assay with IGROV1 ovarian is 40.6%; in the assay on OVCAR-3 ovarian, 111%; in the assay on HS 578T breast, 122%; in the assay with NCI/ADR-RES ovarian, 105%; in the assay with T-47D breast, 92.4%; in the assay on BT-549 breast, 103%. Moreover, the growth was 105% with MDA-MB-435 melanoma; 105% with SW-620 colon; 97.4% with MCF7 breast; 97.1% with HCT-116 colon; 106% in the assay with HCC-2998 colon; 112% in the assay on KM12 colon.

As for `COc1ccc(-c2nc3sccn3c2-c2ccnc(NCCCNS(=O)(=O)c3ccc(F)cc3)n2)cc1`, the growth in the assay with SR leukemia was 14.8%; with RPMI-8226 leukemia, 5.74% (active); with OVCAR-8 ovarian, 6.98% (active); in the assay on OVCAR-5 ovarian, 77%; in the assay on OVCAR-4 ovarian, 17.1%; in the assay with SK-OV-3 ovarian it was 39.5%. Moreover, the growth is 16.3% in the assay on IGROV1 ovarian; 20.9% in the assay with OVCAR-3 ovarian; 32.5% in the assay on HS 578T breast; -5.58% (active) with NCI/ADR-RES ovarian; -12.7% (active) in the assay on T-47D breast; 10% with BT-549 breast. The growth in the assay on MDA-MB-435 melanoma is 14.1%; in the assay with SW-620 colon it was 23.2%; in the assay on MCF7 breast, 11.6%; in the assay on HCT-116 colon, 8.56% (active); in the assay with HCC-2998 colon, 52%; in the assay on KM12 colon it was 9.82% (active).

`N#Cc1ccc(NC(=O)c2ccc3cccnc3c2O)cc1`: the growth was 25.6% with SR leukemia; 23.4% with RPMI-8226 leukemia; 16% in the assay on OVCAR-8 ovarian; 60.6% in the assay on OVCAR-5 ovarian; 16.5% with OVCAR-4 ovarian; 19.8% with SK-OV-3 ovarian. Further, the growth is 21.3% with IGROV1 ovarian; 26% with OVCAR-3 ovarian; 53.8% in the assay on HS 578T breast; 8.81% (active) in the assay with NCI/ADR-RES ovarian; 27.3% with T-47D breast; 27.7% in the assay with BT-549 breast. Also, the growth is 26.2% in the assay with MDA-MB-435 melanoma; 23.1% with SW-620 colon; 15.8% with MCF7 breast; 20.3% in the assay on HCT-116 colon; 44.6% with HCC-2998 colon; 25.7% with KM12 colon.

With `CSc1ccccc1C#C/C=C\C#Cc1ccccc1N1CCCC1=O`, the growth is 12.5% in the assay with SR leukemia; 22.2% in the assay with RPMI-8226 leukemia; 74.9% in the assay on OVCAR-8 ovarian; 72.2% in the assay with OVCAR-5 ovarian; 59.7% in the assay on OVCAR-4 ovarian; 85.8% with SK-OV-3 ovarian. In addition, the growth with IGROV1 ovarian was -32.2% (active); with OVCAR-3 ovarian, 50.9%; in the assay on HS 578T breast, 98%; in the assay with NCI/ADR-RES ovarian, 41.5%; in the assay with T-47D breast, 63.2%; with BT-549 breast, 69.7%. In addition, the growth in the assay on MDA-MB-435 melanoma was 8.9% (active); in the assay on SW-620 colon, 26.9%; with MCF7 breast it was 37.6%; with HCT-116 colon, 34.4%; with HCC-2998 colon, 50.2%; in the assay on KM12 colon, 44.4%.
